The full list was thinned out, with hits kept by preference.
Eya2 phos inh = inhibitors of human Eya2 phosphatase activity. 330,000 tested, 0.006% active. recombinant Eya2, OMFP fluorescence dephosphorylation (OMFP is methylfluorescein phosphate). O00167. Potency, µM (top dose mostly 76.9 µM), for the others: top-dose activity, negative = inhibition, usual class: inhibitors; further: on the % scale 0 is the no-effect control and ±100 the full control effect
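Eya2 protein (added as 0.2 uM solution) was preincubated with compound for 10 min at ambient temperature in 50 mM HEPES pH 7.5, 50 mM NaCl, 5 uM MgCl2, 0.05% BSA, 1 mM DTT. OMFP (added at 50 uM) then reacted 10 min; fluorescence read at 485/525 nm.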
ClpP mod = qHTS Assay for Activators of ClpP; purified B. subtilis ClpP, FRET peptide cleavage, 20 min; Potency, µM (titrated, usually from 57.5 µM), for inactives: at the top dose activity change, negative = active; 340,000 tested, 1.9% active; AID 651965, 2013; active means well fitted falling curve with a large enough effect; inconclusive means small, poorly fitted or top-dose-only effect; inactive means no such curve, though single readings can be large or run the other way; further: the source files actives as falling curves though it sought activators and does not explain the sign; nearly all actives have a fitted effect of over 65% in size
Target sequence (P80244 whole entry, looked up): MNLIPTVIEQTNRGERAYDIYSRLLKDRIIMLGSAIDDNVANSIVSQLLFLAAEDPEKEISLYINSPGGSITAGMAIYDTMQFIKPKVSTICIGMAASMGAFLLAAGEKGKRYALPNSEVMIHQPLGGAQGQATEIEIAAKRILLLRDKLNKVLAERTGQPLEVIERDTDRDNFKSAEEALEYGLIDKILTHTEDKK
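FRET quenching reversal measured ClpP activation: 10 microg/mL B. subtilis ClpP at pH 8 with the FRET-FV decapeptide, read at 430 nm after 320 nm excitation. The 20-min minus 0-min signal was scaled between DMSO/no-enzyme wells and ADEP (5.8 microM final).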
USP2a block = USP2a (human) protease inhibition. O75604. USP2 core, Ub-CHOP2 coupled fluorogenic reporter, 485/531. Potency, µM (titrated, usually from 38.3 µM), inactives show at the highest dose activity change, negative = inhibition, actives largely listed as inhibitors. 330,000 tested, 0.01% active. AID 463254;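 further: plate controls were DMSO wells for no effect and full inhibition by NEM control for full effect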
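USP2 core (10nM final) preincubated 30min RT with compound in 20mM Tris-HCl pH 8.0, 2mM CaCl2, 2mM beta-mercaptoethanol, 0.05% CHAPS; 25nM Ub-CHOP2 plus 25nM reporter substrate added, fluorescence (Ex485/Em531) read after 60min.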
GALK inh = galactokinase (human) inhibition. Purified GALK, Kinase-Glo residual ATP luminescence. Potency, µM (top dose mostly 57.5 µM), without a hit: at the top dose activity change, negative = inhibition, actives largely listed as inhibitors. 270,000 tested, 0.007% active; further: on the % scale 0 is the no-effect control and ±100 the full control effect
Target sequence (P51570 whole entry, looked up): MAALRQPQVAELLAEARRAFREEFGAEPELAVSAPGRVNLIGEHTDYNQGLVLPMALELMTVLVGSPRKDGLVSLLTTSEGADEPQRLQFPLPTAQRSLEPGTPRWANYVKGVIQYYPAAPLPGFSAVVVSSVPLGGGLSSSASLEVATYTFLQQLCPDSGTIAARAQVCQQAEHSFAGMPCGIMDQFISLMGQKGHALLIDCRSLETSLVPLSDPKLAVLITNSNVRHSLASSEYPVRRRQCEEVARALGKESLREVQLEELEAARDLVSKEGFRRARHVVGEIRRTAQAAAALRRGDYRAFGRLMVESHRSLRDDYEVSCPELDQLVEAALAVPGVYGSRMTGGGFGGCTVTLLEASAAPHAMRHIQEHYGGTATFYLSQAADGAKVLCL
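Compounds were pin-transferred into ATP buffer (35 uM final), then GALK plus galactose (5 nM, 100 uM final) was added. After 1 h at room temperature, Kinase-Glo Plus was added and luminescence read after 10 min.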
ClpP inh valid = validation of B. subtilis ClpP protease hits (inhibitors); shares compounds with ClpP mod; purified B. subtilis ClpP, FRET-FV substrate cleavage, 20 min; Potency, µM (titrated, usually from 57.5 µM), without a hit: at the top dose activity change, negative = inhibition, hits mostly inhibitors; 470 tested, 40% active; AID 743245; further: on the % scale 0 is the no-effect control and ±100 the full control effect; nearly all actives have a fitted effect of over 70% in size
The depositor's hits bear a star. Unless noted, the call rests on the fitted dose curve; in most records, active means well fitted curve in the direction sought with a large enough effect; inconclusive means small, poorly fitted or top-dose-only effect, or another doubt; inactive means no such curve, though single readings can be large; an effect the other way counts as inactive or inconclusive. Potency means the concentration at half of the fitted maximal effect.

For CCc1ccc2[nH]c(C(=O)Nc3ccc(C)c(F)c3)cc2c1 the results were Eya2 phos inh 13%, ClpP mod 23%, USP2a block 1%, GALK inh 1% and ClpP inh valid 6%.
COc1ccc(C(=O)Nc2ccc(N3CCOCC3)cc2)cc1S(=O)(=O)NC1CCCC1 was read as Eya2 phos inh 9%, ClpP mod 8.9µM*, USP2a block 1%, GALK inh 10% and ClpP inh valid -1%.
Cc1cccc(C(=O)N2CCN(c3ncnc4c3cnn4-c3ccccc3)CC2)c1 was read as Eya2 phos inh 1%, ClpP mod 116%, USP2a block -5%, GALK inh -3% and ClpP inh valid -5%.
Screening CCn1c(C(=O)NCc2ccc(F)cc2)cc2oc3ccccc3c21 returned ClpP mod 4%.
For CCn1cc(C(=O)NCC(C)C)c(=O)c2cc(F)c(N3CCN(C(=O)c4ccco4)CC3)cc21 the results were Eya2 phos inh -2%, USP2a block 0% and GALK inh -2%.
COc1ccc(-c2nn(-c3ccccc3)cc2/C=C/C(=O)OCC(=O)Nc2cccc(C#N)c2)cc1 was read as Eya2 phos inh -10%, ClpP mod 25%, USP2a block 3% and GALK inh 0%.
`COc1ccc2[nH]c(=O)c(CN(C)C(=O)c3ccncc3)cc2c1` gave Eya2 phos inh -2%, ClpP mod inconclusive, USP2a block -1% and GALK inh -6%.
For Cc1nn2c(NCC(C)C)c3c(nc2c1-c1ccccc1)CCC3 the results were Eya2 phos inh -2%, ClpP mod 7.9µM*, USP2a block 1%, GALK inh 0% and ClpP inh valid 4.9µM*.
For COc1ccc(CN(CCN(C)C)c2ccccn2)cc1 the results were Eya2 phos inh 4%, ClpP mod -2%, USP2a block -3% and GALK inh -2%.
COc1cc(SC#N)ccc1N=Cc1c(C)[nH]n(-c2ccc(C)cc2C)c1=O was read as ClpP mod inconclusive and GALK inh -1%.
`Cc1cccc(CNC(=O)C(C)n2nc(C)c3c(C)n(-c4ccccc4)nc3c2=O)c1` (stereo not given) gave Eya2 phos inh -6%, ClpP mod -6%, USP2a block 3% and GALK inh 4%.
Screening O=C(c1cccc(S(=O)(=O)N2CCOCC2)c1)N1CCN(c2ccc(F)cc2)CC1 returned Eya2 phos inh -30%, ClpP mod 0%, USP2a block -3% and GALK inh 0%.
For COc1cc(C2Nc3ccccc3C(=O)N2Cc2ccccc2)ccc1OCc1ccccc1 (stereo not given) the results were ClpP mod 4%.
`Cc1cc(C)nc(-n2nc(C)c(C3(O)C(=O)Nc4ccc(F)cc43)c2N)n1` (stereo not given) gave Eya2 phos inh 2%, ClpP mod -2%, USP2a block 4% and GALK inh 10%.
For O=C(Nc1ccccc1)c1cccc(C(=O)Nc2ccccc2)n1 the results were Eya2 phos inh -8%, ClpP mod 68%, USP2a block -1%, GALK inh 7% and ClpP inh valid 24µM*.
CC(OC(=O)c1nn(C(C)C)c(=O)c2ccccc12)C(=O)Nc1ncc(Cl)cc1Cl (stereo not given) was read as Eya2 phos inh -9%, ClpP mod 42%, USP2a block 4%, GALK inh 0% and ClpP inh valid -5%.
`O=C(OCC(=O)N1CCOCC1)c1cc2ccccc2oc1=O` gave Eya2 phos inh -13%, ClpP mod 4% and USP2a block 1%.
COc1ccc(-c2[nH]n(-c3ccc([N+](=O)[O-])cc3)c(=O)c2C=NCc2ccc(F)cc2)cc1 was read as Eya2 phos inh -1%, ClpP mod -1%, USP2a block 1% and GALK inh 2%.
Cc1nn(-c2ccccn2)c2c1-c1nc(N)ncc1CC2 was read as Eya2 phos inh -3%, ClpP mod 10µM*, USP2a block 2%, GALK inh -1% and ClpP inh valid 17µM*.
`CC1=C(c2ccc(C)c(C)c2)S(=O)(=O)N(Cc2ccc(C(=O)NCc3cccc(C)c3)cc2)C1=O` gave ClpP mod 10µM* and ClpP inh valid 15µM*.
For Cc1[nH]c(=S)c(C#N)c(C)c1CC(=O)c1ccc(Br)cc1 the results were Eya2 phos inh 6%, ClpP mod 0%, USP2a block 0% and GALK inh 0%.
Screening O=C(Nc1ccccc1)Nc1ccccc1C(=O)NCC1CC1 returned Eya2 phos inh -17%, ClpP mod -3% and USP2a block -1%.
`O=C(CN1CCN(Cc2ccccc2)CC1)NCCc1ccccc1` gave Eya2 phos inh -1%, ClpP mod 6.3µM*, USP2a block -1%, GALK inh 2% and ClpP inh valid 1%.
Screening COc1ccc(NC(=O)c2ccco2)cc1NC(=O)COc1cc(C)ccc1C(C)C returned ClpP mod 49% and ClpP inh valid 2%.
`CC1CCN(S(=O)(=O)c2ccc3c(c2)CCN3C(=O)Nc2cccc(Br)c2)CC1` gave ClpP mod 59% and ClpP inh valid inconclusive.
For O=S(=O)(c1ccc(-c2csc(Nc3ccc(Br)cc3)n2)cc1)N1CCCC1 the results were Eya2 phos inh 6%, ClpP mod 3.2µM*, USP2a block 4%, GALK inh -2% and ClpP inh valid 27µM*.
For CSc1nsc(SCC(=O)Nc2ccc(Br)cn2)n1 the results were Eya2 phos inh -2%, ClpP mod 68%, USP2a block 3%, GALK inh 1% and ClpP inh valid 0%.
Screening CC(=O)C1=CCC(c2ccc(C)cc2)N(S(=O)(=O)c2ccc(C)cc2)C1 (stereo not given) returned ClpP mod -1%.
`CC(C)COc1ccc(C(=O)Nc2cc(S(=O)(=O)N3CCOCC3)ccc2N2CCCC2)cc1` gave Eya2 phos inh 4%, ClpP mod 47%, USP2a block 1% and ClpP inh valid -11%.
For CC(NC(=O)c1cc2sccc2n1Cc1ccc(F)cc1)c1ccccc1 (stereo not given) the results were ClpP mod -1%.
For CCCCC[n+]1ccn(C2=C([O-])c3ccccc3C(=O)/C2=N\S(=O)(=O)c2ccc(Cl)cc2)c1 the results were Eya2 phos inh 3%, ClpP mod 2%, USP2a block -1% and GALK inh 1%.
Cc1c(C(=O)N2CCN(c3ncccn3)CC2)oc2c(Cl)cccc12 was read as Eya2 phos inh 17%, ClpP mod 3.2µM*, USP2a block 4% and ClpP inh valid -2%.
Screening Cc1cccc(CS(=O)(=O)Cc2ccc(C(=O)NCc3ccc(Cl)cc3)o2)c1 returned ClpP mod -4%.
